About 83,000 compounds went through this panel and 20% of them were active in at least one assay; those are over-represented in the sample as a whole.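 Treatment: one concentration, 48 hours, 96-well format. Scoring: percent growth, with anything below 10 considered active.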 Values without a mark were called inactive. Activity calls are given as the source filed them.
System: MDA-MB-468 breast
Assay: NCI-60 one-dose screen, 48 h (100 = growth as untreated, 0 = no growth, -100 = all killed)
Conditions: 10 µM unless noted

SMILES | growth
CCOC(=O)CNP(=O)(OC[C@@H](Cc1ccccc1)NC(=O)c1cc2ccccc2s1)Oc1ccccc1 (stereo not given in full) | -5% (active)
O=C(N/N=C/c1cc2ccccc2n2nnnc12)Nc1ccccc1 | 98.3%
CCN(CC)CCCN1C(=O)c2c(c(C)c3c(oc4ccc(OC)cc43)c2C)C1=O | 103%
O=C(c1ccccc1)C(Br)[N+](=O)[O-] (stereo not given) | 114%
Cc1cc(C)cc(Nc2ccc([N+](=O)[O-])c(NCCN3CCOCC3)n2)c1 | 20.8%
Cc1ccc(S(=O)(=O)OC[C@@]2(C)CC[C@]3(C)CC[C@]4(C)C(=C3C2)C=C[C@@H]2[C@@]3(C)CCCNC(C)(C)[C@@H]3CC[C@]24C)cc1 | -88.5% (active)
N#Cc1c(-c2ccc(Cl)cc2)nc(SCc2ccc([N+](=O)[O-])cc2)nc1N1CCNCC1 | -44.2% (active)
O=C1Cc2ccccc2C(=O)N1 | 45.8%
COc1cnc2c(c1)C(=O)c1c-2n(CCCn2ccnc2)c(=O)c2cc(OC)c(OC)cc12 | -25.7% (active)
O=C(Nc1cccc(Cl)c1)Nc1nccs1 | -0.235% (active)
O=C1CNC(c2ccccc2)C(c2ccccc2)N1 (stereo not given) | 93.1%
C#C[C@]1(O)CC[C@H]2[C@@H]3CC=C4c5sc(Nc6nc(C)cc(OC)n6)nc5CC[C@]4(C)[C@H]3CC[C@@]21C | 63.1%
COc1cc2cc(Oc3ccc(NC(=O)Nc4ccc(Cl)c(C(F)(F)F)c4)cc3)c(C)nc2cc1OCCN1CCCCC1 | -72.3% (active)
CCC(C)[C@H](NC(=O)NC(=O)NC(=O)CI)C(=O)OC (stereo not given in full) | 86.4%
CCc1cnn2c(NCc3ccc[n+]([O-])c3)cc(N3CCCC[C@H]3CCO)nc12 | -56.3% (active)
Clc1ccc2c(NCCCCNc3nc(N4CCCCC4)nc4ccccc34)ccnc2c1 | 7.06% (active)
COc1cc(-c2csc(NC(=O)c3cc(C(F)(F)F)cc(C(F)(F)F)c3)n2)cc(OC)c1OC | 6.71% (active)
Cc1csc(NC(=O)c2sc3nc(-c4cccs4)ccc3c2N)n1 | 82%
CC(C)CNCC(=O)Nc1ccc(Cc2ccc(NC(=O)CNCC(C)C)cc2)cc1 | 79.5%
CS(=O)(=O)c1ncc(-c2ccccc2)cn1 | 95.6%

SMILES | growth
C/C(=C(/C)C1CC1CCNC1CCC(NC(=O)OC(C)(C)C)CC1)c1ccccc1 (stereo not given) | 35.3%
c1ccc(Nc2ccc(Nc3nc(-c4ccccc4)nc4ccccc34)cc2)cc1 | 82.3%
O=C(NCc1ccc(F)cc1)C1CN(c2ccc(Cl)cc2)N(c2ccc(Cl)cc2)C1=O (stereo not given) | 43.1%
COc1cc(C2=NN(C(C)=O)C(c3ccc(OC(C)=O)cc3OC(C)=O)O2)c(OC(C)=O)c2ccccc12 (stereo not given) | -9.39% (active)
COC(=O)c1ccc2oc(NC(=O)c3ccc(N4CCOCC4)c([N+](=O)[O-])c3)nc2c1 | 113%
CC(=O)Nc1ccc(S(=O)(=O)c2ccnc3cc(Cl)ccc23)cc1 | 9.85% (active)
Oc1c(Br)c(Br)c(O)c(Br)c1Br | 102%
COc1ccc(-c2nc3ccccn3c2-c2nc3ccc(Cl)cc3[nH]2)cc1 | 77.7%
COc1ccc(/C=C2\COc3ccc(O)cc3C2=O)c(OC)c1 | -1.02% (active)
CCN(CC)c1ccc2c(c1)Oc1nc(N)c(C#N)c(N)c1C2Sc1ccc(C)cc1 (stereo not given) | -88.4% (active)
S=c1[nH]ccn1-c1ccccc1Cl | 103%
CC(=O)Nc1ccc2nc3ccc(NC(C)=O)cc3[n+](-c3ccccc3)c2c1 | 104%
COc1ccc(CNCCCN2C(=O)c3ccc4c5c(ccc(c35)C2=O)C(=O)N(CCCNCCCCNCCCN)C4=O)c(OC)c1OC | -85.6% (active)
COc1cc(OC)c2cc(C(=O)c3ccc(C#N)cc3)c(=O)oc2c1 | 94.1%
Cc1cc2nc3c4cc(O)ccc4n(CCN(C)C)c3nc2cc1C | -38.4% (active)
Cc1ccc(C(=O)Nc2ccc(CN3CCN(C)CC3)c(C(F)(F)F)c2)cc1C#Cc1cnc(N)c2ccc(F)cc12 | -79.2% (active)
CCOC(=O)c1cc(C(=O)c2ccc(Cl)cc2)n2ccc(-c3cc[n+](CC(=O)c4ccc(OC)cc4)cc3)cc12 | 70.7%
COc1ccc(/C(C)=N/NC(=O)c2ccc(S(C)(=O)=O)cc2)cc1OC | 95.7%
O=C1Nc2c(ccc(Cl)c2Cl)/C1=C\c1cc(C(F)(F)F)cc(C(F)(F)F)c1 | 7.18% (active)
COc1cnc2c(c1)C(=O)c1c-2n(CCCNC2=NCCS2)c(=O)c2cc([N+](=O)[O-])ccc12 | -39% (active)

From PubChem BioAssay (NCI)
